Consider 35 molecules from PubChem BioAssay.

Each structure is given as a SMILES string. Activity calls are given as the source filed them.

The assay in a line: E. coli DRC41 culture turbidity changes, primary screen, E. coli filamentation inducer project, strain DRC41, OD650, 48 h (AID 1152).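 Also: E. coli MC1000 strain DRC41 lacking acrAB efflux pump and sulA.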 The settings on record: E. coli DRC41 (acrAB sulA), higher = more signal, called active from +8 up or from −8 down.
With `O=C1C2C=CC(C(O)Cc3ccccc3)N(n3cnnc3)C2C(=O)N1Cc1ccccc1` (stereo not given), the z-score was -1.07 (inactive).

As to `CCCC[C@@H]1C[C@H]1[C@@H](NC(=O)c1ccco1)c1ccc(-c2ccccc2)cc1`, the z-score is -1.73 (inactive).

Take `C[C@@]1([C@@H](NC(=O)c2ccc(-c3ccccc3)cc2)c2ccc(Cl)cc2)C[C@H]1C1CCCCC1`: the z-score was -1.28 (inactive).

On to `COC(=O)c1c(CC[C@@H](CO)NC(=O)NCCn2cc(C3(O)CCCC3)nn2)oc(C(C)=O)c1C(=O)OC`, for which the z-score was -1.2 (inactive).

As for `CC1(C)C2C=C(C(O)C3C=CC4C(=O)NC(=O)C4N3Nc3ccc(Cl)cc3Cl)C[C@@H]1C2` (stereo not given in full), the z-score is -4.41 (inactive).

In the case of `NC(=O)NCC#Cc1ccc2c(c1)[C@]1(C(=O)N2)[C@H](C(=O)Nc2nc3ccccc3s2)[C@H]2C(=O)O[C@H](c3ccccc3)[C@H](c3ccccc3)N2[C@@H]1c1ccccc1OCCO`, the z-score was 1.07 (inactive).

Consider `COC(=O)[C@@]1(Cc2ccc(F)cc2)[C@H]2c3cc(C(=O)N(C)C)n(Cc4cc(F)c(F)c(F)c4)c3C[C@H]2CN1C(=O)c1ccccc1`, for which the z-score is -1.42 (inactive).

As for `[N-]=[N+]=NCc1ccccc1[C@@H]1OC(c2ccc(OCCCO)cc2)=N[C@]1(Cc1ccccc1)C(=O)NCC(O)CO` (stereo not given in full), the z-score is -0.0722 (inactive).

On to `COc1cc2c(cc1OC)CN(C(=O)[C@@H]1[C@H]3C(=O)O[C@H](c4ccccc4)[C@H](c4ccccc4)N3[C@H](c3ccc(O)cc3)[C@@]13C(=O)Nc1ccccc13)CC2`, for which the z-score was 2.38 (inactive).

On to `[N-]=[N+]=Nc1ccccc1[C@H]1OC(c2ccc(OCCCO)cc2)=N[C@@]1(CCS(=O)(=O)c1ccccc1)C(=O)NCC(O)CO` (stereo not given in full), for which the z-score was -0.562 (inactive).

`O=C1NC(=O)C2C1C=CC(C(O)c1cccs1)N2Nc1ccc(Cl)cc1Cl` (stereo not given): the z-score is -0.713 (inactive).

For the molecule `C=CCNC(=O)[C@H]1[C@@H]2C(=O)O[C@@H](c3ccccc3)[C@@H](c3ccccc3)N2[C@@H](c2ccccc2OCCO)[C@]12C(=O)Nc1ccc(C#CCCO)cc12`, the z-score was -0.849 (inactive).

With `CC(C)C(CO)N1C(=O)[C@@H]2C3C(=O)OCCC/C=C\[C@H]3OC23C=CCN(CCN2CCOCC2)C(=O)[C@@H]13` (stereo not given in full), the z-score is -0.385 (inactive).

Consider `CC(=O)n1cc(C(O)C2C=CC3C(=O)N(c4ccccc4)C(=O)C3N2Nc2ccc([N+](=O)[O-])cc2)c2ccccc21` (stereo not given), for which the z-score was -1.2 (inactive).

Regarding `CCOC(=O)C[C@H]1[C@H](OC(=O)c2ccc(C(=O)c3ccccc3)cc2)[C@@H](NC(=O)c2ccc3ccccc3n2)c2cc(OCCCO)ccc2N1C(=O)c1ccccc1`, the z-score is -0.983 (inactive).

Turning to `COc1ccc(C#Cc2ccc3c(c2)[C@]2(C(=O)N3)[C@H](C(=O)NC[C@H](O)c3ccccc3)[C@H]3C(=O)O[C@H](c4ccccc4)[C@H](c4ccccc4)N3[C@@H]2c2ccc(O)cc2)cc1`, the z-score is 0.078 (inactive).

Consider `N#Cc1ccc(NN2C(C(O)C(c3ccccc3)c3ccccc3)C=CC3C(=O)N(c4ccccc4)C(=O)C32)cc1` (stereo not given), for which the z-score is -0.0948 (inactive).

For the molecule `Cc1ccccc1C(O)C1C=CC2C(=O)N(c3ccccc3)C(=O)C2N1Nc1ccc(C(C)C)cc1` (stereo not given), the z-score was -1.6 (inactive).

Take `CO[C@H]1O[C@H](CO)[C@@H](OC(=O)Nc2cccc(F)c2)[C@H](OC(=O)Nc2ccccc2)[C@@H]1OC(=O)Nc1ccccc1`: the z-score was -1.17 (inactive).

In the case of `C=CCOC(=O)[C@H]1[C@@H]2C(=O)O[C@@H](c3ccccc3)[C@@H](c3ccccc3)N2[C@@H](c2ccc(OCCOC(=O)[C@H]3C[C@H]4C(=O)N[C@@H](CCCCNC(C)=O)C(=O)N4[C@H]3c3ccc(O)cc3)cc2)[C@]12C(=O)Nc1ccc(I)cc12`, the z-score was -1.8 (inactive).

Regarding `Cc1nc2cc(Br)ccc2c(=O)o1`, the z-score is 0.776 (inactive).

For the molecule `CCCC[C@H]1OB(O)C[C@H]2C1=C(COC)Cn1c(=O)n(-c3ccccc3)c(=O)n12`, the z-score is 0.929 (inactive).

Take `COc1ccc([Si](C)(C)[C@@H]2[C@@H](CCO)O[C@]3(C(=O)N(Cc4ccc(N(C=O)c5ccccc5)cc4)c4ccccc43)[C@H]2C)cc1`: the z-score was -0.482 (inactive).

For `CC(C)[Si](C#Cc1ccc(Oc2ccccc2)cc1)(O[Si](C#Cc1ccc(Oc2ccccc2)cc1)(C(C)C)C(C)C)C(C)C`, the z-score was 0.555 (inactive).

With `CN1C=C(C(=O)OCCS(C)(=O)=O)C(C(=O)OCCS(C)(=O)=O)=CC(c2ccc(CO)cc2)=CC1C1CC1` (stereo not given), the z-score was 0.225 (inactive).

Regarding `COc1ccc(CCNC(=O)[C@@]2(Sc3ccc(C)cc3)CC(=O)N(C(C)C)[C@@H]2c2ccc(CO)cc2I)cc1`, the z-score was -0.0322 (inactive).

As for `CC1(C)[C@@H]2CC(C(O)C3C=CC4C(=O)N(c5ccccc5)C(=O)C4N3Nc3ccc([N+](=O)[O-])cc3)=C[C@H]1C2` (stereo not given in full), the z-score was -1.03 (inactive).

Take `NC(=O)NCC#Cc1ccc2c(c1)[C@]1(C(=O)N2)[C@H](c2ccccc2OCCO)N2[C@H](c3ccccc3)[C@H](c3ccccc3)OC(=O)[C@H]2[C@@H]1C(=O)Nc1nc2ccccc2s1`: the z-score was 0.726 (inactive).

Consider `COC(=O)C(CC#Cc1ccc2c(c1)[C@]1(C(=O)N2)[C@H](C(=O)Nc2nc3ccccc3s2)[C@H]2C(=O)O[C@H](c3ccccc3)[C@H](c3ccccc3)N2[C@@H]1c1ccc(O)cc1)C(=O)OC`, for which the z-score is -1.2 (inactive).

Take `C=CCC(OC(C)=O)[C@@H]1[C@@H](N(Cc2ccc(-c3cccc(C(F)(F)F)c3)o2)C(=O)c2ccc(C)cc2)c2cc(OCCCO)ccc2N1C(=O)Cc1ccc2ccccc2c1` (stereo not given in full): the z-score is 1.93 (inactive).

For `O=C1O[C@H](c2ccccc2)[C@H](c2ccccc2)N2[C@H]1[C@@H](C(=O)N1CCCCCCC1)[C@]1(C(=O)Nc3ccc(C#CC4=CCCCC4)cc31)[C@H]2c1ccc(OCCO)cc1`, the z-score is 2.72 (inactive).

For the molecule `CCCCCN1CC=CC23O[C@@H]4C=CCCOC(=O)C4[C@H]2C(=O)N(CCCCCO)[C@@H]3C1=O` (stereo not given in full), the z-score was 1.09 (inactive).

For `COCCCNC(=O)[C@]1(CCC(=O)OC(C)(C)C)N=C(c2ccc(OCCCO)cc2)O[C@@H]1c1ccccc1CN=[N+]=[N-]`, the z-score is -0.458 (inactive).

`O=C1c2ccccc2[C@](Cc2ccccc2I)(C(=O)NCCN2CCOCC2)[C@H](c2ccc(CO)cc2)N1C1CCCCC1`: the z-score was 0.0237 (inactive).

On to `COc1ccc([Si](C)(C)[C@H]2[C@H](CCO)O[C@@]3(C(=O)N(Cc4ccc(N(C=O)c5ccccc5)cc4)c4ccccc43)[C@@H]2C)cc1`, for which the z-score is -0.208 (inactive).
